# PubChem BioAssay (EPA / NIEHS)
# Results filed as inconclusive are left out. Active and inactive are the calls of the source. How the source made its calls: active means hit-call score of the fitted dose curve at least 0.9, where 1 is the maximum; inconclusive means response in the unintended direction; inactive means score below 0.9.
# How the values were obtained:
# [1] = biological target: rat Glycine Receptor, Strychnine-sensitive (GlyRStrySens), Glra1 (gene 25674) (UniProt P07727); assay: NVS_LGIC_rGlyRStrySens: NovaScreen (NVS) Ligand-Gated Ion Channel Assay for rat Glycine Receptor, Strychnine-sensitive (GlyRStrySens) (AID 2283341)
# Chain of rat Glycine Receptor, Strychnine-sensitive (GlyRStrySens), Glra1 (gene 25674) (P07727 whole entry, looked up): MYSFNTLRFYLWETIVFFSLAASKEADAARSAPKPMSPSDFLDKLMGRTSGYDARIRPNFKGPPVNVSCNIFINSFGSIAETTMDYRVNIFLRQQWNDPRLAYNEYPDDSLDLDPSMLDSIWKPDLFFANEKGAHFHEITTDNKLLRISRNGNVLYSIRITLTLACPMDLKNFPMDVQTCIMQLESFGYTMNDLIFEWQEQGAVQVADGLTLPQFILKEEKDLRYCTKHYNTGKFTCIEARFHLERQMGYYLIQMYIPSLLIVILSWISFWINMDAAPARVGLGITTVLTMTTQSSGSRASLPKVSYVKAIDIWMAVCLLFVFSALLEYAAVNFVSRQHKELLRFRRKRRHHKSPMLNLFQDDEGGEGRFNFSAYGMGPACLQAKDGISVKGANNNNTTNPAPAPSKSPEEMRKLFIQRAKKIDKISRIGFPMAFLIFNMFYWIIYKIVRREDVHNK
# Outline: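 Radioligand displacement on rat spinal cord membranes, 1 hr, filter scintillation read-out. Single-concentration duplicate screen at 25 uM; chemicals meeting threshold (e.g., 30% inhibition) rerun in concentration-response up to 50 uM. Loss of binding fitted versus DMSO.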
# [2] = biological target: Estrogen receptor beta (Homo sapiens) (UniProt Q92731); assay: OT_ER_ERbERb_0480: Odyssey Thera (OT) 8-hour HEK293T Protein-Complementation Assay for Estrogen Receptor-beta/-beta Homodimer (AID 2283357);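 further: active means signal gain over DMSO baseline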
# Chain of Estrogen receptor beta (Homo sapiens) (Q92731 whole entry, looked up, the tested form may be a part): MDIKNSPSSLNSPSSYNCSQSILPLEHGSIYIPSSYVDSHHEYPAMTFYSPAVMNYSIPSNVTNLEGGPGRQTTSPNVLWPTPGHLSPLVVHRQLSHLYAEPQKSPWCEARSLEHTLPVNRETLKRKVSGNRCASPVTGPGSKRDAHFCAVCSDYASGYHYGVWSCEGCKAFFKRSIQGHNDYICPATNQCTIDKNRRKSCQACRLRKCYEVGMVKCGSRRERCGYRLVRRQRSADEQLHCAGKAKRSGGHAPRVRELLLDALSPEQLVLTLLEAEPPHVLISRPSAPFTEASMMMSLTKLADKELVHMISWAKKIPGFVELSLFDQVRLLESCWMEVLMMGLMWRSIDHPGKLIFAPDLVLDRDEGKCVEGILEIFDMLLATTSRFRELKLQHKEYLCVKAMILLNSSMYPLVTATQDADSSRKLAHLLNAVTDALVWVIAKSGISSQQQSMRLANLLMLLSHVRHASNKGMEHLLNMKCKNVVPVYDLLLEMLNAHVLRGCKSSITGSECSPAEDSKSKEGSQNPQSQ
# Outline: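 Homodimerization of ER-beta LBD measured by protein-fragment complementation in HEK293T; 8 h dosing; fixed, Draq5 counterstain; fluorescence intensity gain over DMSO baseline, positive fitting direction; laser scanning cytometry.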
# [3] = biological target: chimpanzee Androgen Receptor (AR), AR (gene 747460) (UniProt O97775); assay: NVS_NR_cAR: NovaScreen (NVS) Nuclear Receptor Binding Assay for chimpanzee Androgen Receptor (AR) (AID 2283346);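 further: radioligand displacement from AR measured by scintillation counting in a cell-free assay; a loss of bound radioligand signal versus DMSO counts as binding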
# Chain of chimpanzee Androgen Receptor (AR), AR (gene 747460) (O97775 whole entry, looked up): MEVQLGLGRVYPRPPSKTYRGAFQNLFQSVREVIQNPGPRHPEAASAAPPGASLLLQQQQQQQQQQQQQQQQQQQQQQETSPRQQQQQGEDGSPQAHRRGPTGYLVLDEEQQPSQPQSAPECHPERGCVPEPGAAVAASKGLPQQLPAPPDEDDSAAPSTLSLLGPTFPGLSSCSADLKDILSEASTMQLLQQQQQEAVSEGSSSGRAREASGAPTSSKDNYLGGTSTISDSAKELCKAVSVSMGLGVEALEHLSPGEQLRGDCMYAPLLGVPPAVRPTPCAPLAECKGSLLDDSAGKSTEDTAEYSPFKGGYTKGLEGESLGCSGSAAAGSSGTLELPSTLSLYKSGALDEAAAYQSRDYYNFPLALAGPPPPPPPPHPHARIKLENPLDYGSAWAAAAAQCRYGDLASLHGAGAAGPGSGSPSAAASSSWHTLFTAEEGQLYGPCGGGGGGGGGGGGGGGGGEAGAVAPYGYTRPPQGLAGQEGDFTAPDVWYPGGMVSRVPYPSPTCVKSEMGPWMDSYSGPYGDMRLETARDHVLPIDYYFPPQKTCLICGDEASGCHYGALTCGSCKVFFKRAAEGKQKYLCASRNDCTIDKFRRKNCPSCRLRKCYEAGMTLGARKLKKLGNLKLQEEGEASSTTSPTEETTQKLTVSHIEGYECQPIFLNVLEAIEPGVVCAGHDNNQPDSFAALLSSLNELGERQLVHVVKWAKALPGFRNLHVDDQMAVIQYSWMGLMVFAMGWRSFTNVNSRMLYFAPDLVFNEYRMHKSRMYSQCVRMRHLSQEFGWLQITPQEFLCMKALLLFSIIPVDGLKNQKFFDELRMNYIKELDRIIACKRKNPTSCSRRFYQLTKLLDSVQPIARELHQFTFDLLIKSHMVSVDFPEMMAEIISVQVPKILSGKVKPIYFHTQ
# Outline: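 Radioligand binding to chimpanzee AR expressed in Sf9/Sf21 cells, cell-free, measured 72 h after dosing by lysate-based scintillation counting. Loss of signal vs DMSO; initial duplicate screen at 25 uM, actives retested in concentration series.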
# NCBI gene 100848466 = assay: NVS_NR_bPR: NovaScreen (NVS) Nuclear Receptor Binding Assay for bovine Progextron Receptor (PR) (AID 2283343);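 further: actives lower bound radioligand signal below DMSO meaning displacement of the label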
# Outline: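 Scintillation counts of bound radioligand were read 18 hours after chemical addition to membranes extracted from bovine uterus. Displacement was scored as loss of signal relative to DMSO controls. Screening began at 25 uM in duplicate.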
# [4] = biological target: Estrogen receptor (Homo sapiens) (UniProt P03372); assay: OT_ER_ERaERa_1440: Odyssey Thera (OT) 24-hour HEK293T Protein-Complementation Assay for Estrogen Receptor-alpha/-alpha Homodimer (AID 2283349);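 further: hits raise fluorescence above DMSO for agonists and antagonists alike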
# Chain of Estrogen receptor (Homo sapiens) (P03372 whole entry, looked up, the tested form may be a part): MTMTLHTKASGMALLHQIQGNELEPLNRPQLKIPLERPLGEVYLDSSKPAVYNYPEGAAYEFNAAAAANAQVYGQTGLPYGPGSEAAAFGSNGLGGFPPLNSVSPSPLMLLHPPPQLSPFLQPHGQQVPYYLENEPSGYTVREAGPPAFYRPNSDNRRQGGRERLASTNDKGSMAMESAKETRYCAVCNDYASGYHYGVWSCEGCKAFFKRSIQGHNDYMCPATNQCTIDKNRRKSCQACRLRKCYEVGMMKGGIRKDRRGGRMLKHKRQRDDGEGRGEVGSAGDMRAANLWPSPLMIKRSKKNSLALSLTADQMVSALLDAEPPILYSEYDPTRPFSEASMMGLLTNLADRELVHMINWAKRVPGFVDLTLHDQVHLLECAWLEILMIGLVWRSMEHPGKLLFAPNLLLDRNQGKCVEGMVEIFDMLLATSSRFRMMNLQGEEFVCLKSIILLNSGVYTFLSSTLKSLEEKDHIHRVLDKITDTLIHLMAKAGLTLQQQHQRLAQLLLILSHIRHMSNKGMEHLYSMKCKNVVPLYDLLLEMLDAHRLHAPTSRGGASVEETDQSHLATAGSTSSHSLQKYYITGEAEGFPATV
# Outline: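 Cells (HEK293T) carrying the fragment-tagged ERα LBD (aa 310-547) pair are treated with chemical for 24 hours. Nuclear and/or cytoplasmic fluorescence is then quantified on a laser scanning cytometer. Activity is scored as signal gain against DMSO.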
# [5] = biological target: Estrogen receptor (Homo sapiens) (UniProt P03372); assay: OT_ER_ERaERa_0480: Odyssey Thera (OT) 8-hour HEK293T Protein-Complementation Assay for Estrogen Receptor-alpha/-alpha Homodimer (AID 2283351);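 further: rise in fluorescence from reassembled reporter fragments on ERα LBD homodimer in nucleus or whole cell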
# Outline: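 HEK293T cells stably expressing a PCA pair of ER alpha LBD (residues 310-547) were dosed for 8 hours. The gain in fluorescence intensity, nuclear for agonists and whole-cell for antagonists, was measured by laser scanning cytometry against DMSO vehicle.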
# [6] = biological target: human Peroxisome Proliferator-activated Receptor alpha (PPARa), PPARA (gene 5465) (UniProt Q07869); assay: NVS_NR_hPPARa: NovaScreen (NVS) Nuclear Receptor Binding Assay for human Peroxisome Proliferator-activated Receptor alpha (PPARa) (AID 2283359);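 further: activity means loss of TR-FRET signal versus DMSO baseline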
# Chain of human Peroxisome Proliferator-activated Receptor alpha (PPARa), PPARA (gene 5465) (Q07869 whole entry, looked up): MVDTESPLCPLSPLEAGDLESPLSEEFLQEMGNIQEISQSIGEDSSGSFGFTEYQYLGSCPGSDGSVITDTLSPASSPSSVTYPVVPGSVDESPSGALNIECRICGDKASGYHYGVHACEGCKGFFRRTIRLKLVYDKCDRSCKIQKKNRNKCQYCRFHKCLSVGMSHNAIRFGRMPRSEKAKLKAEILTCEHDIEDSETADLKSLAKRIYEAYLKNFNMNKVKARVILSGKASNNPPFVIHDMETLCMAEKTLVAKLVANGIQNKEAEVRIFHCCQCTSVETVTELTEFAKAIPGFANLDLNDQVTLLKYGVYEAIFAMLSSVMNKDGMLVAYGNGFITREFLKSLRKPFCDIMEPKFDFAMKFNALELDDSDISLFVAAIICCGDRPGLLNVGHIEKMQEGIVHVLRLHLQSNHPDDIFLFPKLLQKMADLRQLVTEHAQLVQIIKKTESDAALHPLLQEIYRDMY
# Outline: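 TR-FRET signal measured at 1 h post-dosing; loss-of-signal versus DMSO negative control taken as activity. Extracted gene-protein, cell-free format. Initial single-point duplicates at 25 uM, then concentration-response retests.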
# [7] = test system: guinea pig Histamine Receptor (H2), gene 100729734; assay: NVS_GPCR_gH2: NovaScreen (NVS) G Protein-Coupled Receptor Assay for guinea pig Histamine Receptor (H2) (AID 2283342)
# Outline: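 Guinea pig striatal membrane preparation with specific radioligand; bound counts measured by filtration and scintillation 1 h post-dosing, DMSO as baseline. Chemicals passing a 25 uM duplicate screen were titrated to a 50 uM maximum.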
# [8] = biological target: Estrogen receptor (Homo sapiens) + Estrogen receptor beta (Homo sapiens) (UniProt P03372+Q92731); assay: OT_ER_ERaERb_0480: Odyssey Thera (OT) 8-hour HEK293T Protein-Complementation Assay for Estrogen Receptor-alpha/-beta Heterodimer (AID 2283352)
# Chain of Estrogen receptor (Homo sapiens) + Estrogen receptor beta (Homo sapiens) (P03372 whole entry, looked up, the tested form may be a part): as the sequence (P03372 whole entry, looked up, the tested form may be a part) above
# Chain of Estrogen receptor (Homo sapiens) + Estrogen receptor beta (Homo sapiens) (Q92731 whole entry, looked up, the tested form may be a part): as the sequence (Q92731 whole entry, looked up, the tested form may be a part) above
# Outline: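 HEK293T cells expressing ER-alpha/ER-beta LBD fusions to complementary reporter fragments were dosed with compound for 8 hours. Heterodimer formation was read as increased nuclear (agonist) or nuclear plus cytoplasmic (antagonist) mean fluorescence intensity versus DMSO vehicle.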
# PGR (gene 5241) = PGR (gene 5241) (UniProt P06401); assay: NVS_NR_hPR: NovaScreen (NVS) Nuclear Receptor Binding Assay for human Progestron Receptor (PR) (AID 2283360);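 further: active means loss of bound radioligand signal versus DMSO baseline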
# Chain of PGR (gene 5241) (P06401 whole entry, looked up): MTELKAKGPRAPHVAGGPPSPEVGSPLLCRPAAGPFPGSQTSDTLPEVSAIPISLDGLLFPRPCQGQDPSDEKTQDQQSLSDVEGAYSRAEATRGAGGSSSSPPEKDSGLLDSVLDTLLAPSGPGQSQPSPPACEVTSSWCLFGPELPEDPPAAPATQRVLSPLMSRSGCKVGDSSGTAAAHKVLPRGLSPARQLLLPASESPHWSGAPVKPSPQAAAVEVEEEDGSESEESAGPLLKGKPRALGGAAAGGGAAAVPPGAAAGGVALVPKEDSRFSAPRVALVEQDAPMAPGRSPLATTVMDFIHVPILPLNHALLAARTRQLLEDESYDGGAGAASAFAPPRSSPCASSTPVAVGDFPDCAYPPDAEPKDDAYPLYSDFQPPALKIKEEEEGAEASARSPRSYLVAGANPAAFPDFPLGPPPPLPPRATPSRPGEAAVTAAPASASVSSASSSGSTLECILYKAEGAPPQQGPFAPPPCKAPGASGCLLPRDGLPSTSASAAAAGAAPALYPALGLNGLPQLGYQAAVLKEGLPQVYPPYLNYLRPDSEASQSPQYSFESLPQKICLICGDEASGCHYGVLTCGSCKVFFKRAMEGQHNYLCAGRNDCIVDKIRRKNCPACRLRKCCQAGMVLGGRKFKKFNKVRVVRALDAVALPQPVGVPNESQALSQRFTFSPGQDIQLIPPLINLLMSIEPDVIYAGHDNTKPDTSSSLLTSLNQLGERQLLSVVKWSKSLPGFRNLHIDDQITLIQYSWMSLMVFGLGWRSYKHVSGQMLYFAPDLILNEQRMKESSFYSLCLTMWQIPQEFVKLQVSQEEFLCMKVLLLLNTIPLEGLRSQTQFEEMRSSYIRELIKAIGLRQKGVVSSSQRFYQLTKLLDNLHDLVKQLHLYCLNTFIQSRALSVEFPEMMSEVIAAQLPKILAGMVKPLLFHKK
# Outline: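 T47D-derived receptor preparation, cell-free, with tritiated or iodinated radioligand displacement measured by scintillation 18 h post-dosing. Single 25 uM duplicate screen, then concentration series; signal loss relative to DMSO.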
smiles,measurement,setting,value
CCCCC(CC)CO (stereo not drawn),outcome,[1],inactive
same,outcome,[2],inactive
S=c1[nH]c2ccccc2s1,outcome,[3],inactive
same,outcome,[2],inactive
CCCCCCCCCCCCCCOS(=O)(=O)O,AC50,NCBI gene 100848466,25 µM (active)
same,outcome,[4],inactive
same,outcome,[5],inactive
same,outcome,[2],inactive
same,AC50,[6],3.99 µM (active)
CCCCC(CC)COP(=O)(OCC(CC)CCCC)OCC(CC)CCCC (stereo not drawn),AC50,[3],18.1 µM (active)
CN(C)C(=O)NC1(c2ccccc2)CCN(CCC[C@]2(c3ccc(Cl)c(Cl)c3)CCCN(C(=O)c3ccccc3)C2)CC1,AC50,[7],0.0164 µM (active)
same,outcome,[4],inactive
same,outcome,[5],inactive
same,outcome,[8],inactive
same,outcome,[2],inactive
c1ccc2occc2c1,outcome,[4],inactive
same,outcome,[5],inactive
C/C=C/C=C/C(=O)O,outcome,[2],inactive
OCC(CO)n1cnc(-c2ccc(F)cc2)c1-c1ccnc(Oc2ccccc2)n1,outcome,[4],inactive
same,outcome,[5],inactive
same,outcome,[8],inactive
same,outcome,[2],inactive
NC(=Nc1ccccc1)Nc1ccccc1,outcome,[4],inactive
same,outcome,[5],inactive
same,outcome,[8],inactive
same,outcome,[2],inactive
same,outcome,[6],inactive
C/C=C/c1ccc(OC)cc1,outcome,[2],inactive
CC1=C(C)S(=O)(=O)CCS1(=O)=O,outcome,[4],inactive
same,outcome,[5],inactive
same,outcome,[6],inactive
same,outcome,PGR (gene 5241),inactive
Oc1ccccc1O,outcome,[2],inactive
same,outcome,[6],inactive
CC(C)COC(=O)CCCCC(=O)OCC(C)C,outcome,[6],inactive
same,outcome,PGR (gene 5241),inactive
CC(=O)O,outcome,PGR (gene 5241),inactive
CN(C)CCCN(C)CCCN(C)C,outcome,[4],inactive
same,outcome,[5],inactive
same,outcome,[2],inactive
same,outcome,[6],inactive
same,outcome,PGR (gene 5241),inactive
CC1(C)C(=O)NC(=O)N1CO,outcome,[4],inactive
same,outcome,[5],inactive
same,outcome,[8],inactive
Nc1nc(Cl)nc2c1ncn2[C@H]1C[C@H](O)[C@@H](CO)O1,outcome,[6],inactive
CC(=O)OCC(COC(C)=O)OC(C)=O,outcome,[2],inactive
COc1ccc(C(=O)Nc2nc3ccccc3c(NCc3ccccc3)c2C#N)cc1,outcome,[4],inactive
same,outcome,[5],inactive
same,outcome,[8],inactive
same,outcome,[2],inactive
same,outcome,[6],inactive
CCCCOC(=O)CCCCC(=O)OCCCC,outcome,[6],inactive
